Measurements as given in PubChem BioAssay (NCI).
Compounds without any hit were thinned out: in the full panel of roughly 83,000, 20% have a hit.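 Each cell line was grown in a 96-well plate and treated with one concentration of compound for 48 hours. Values below 10 were considered active.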 A number with no mark means an inactive call. Calls of active or inactive are those of the source.

Columns and labels:
Assay in all cases: NCI-60 one-dose screen, 48 h (100 = growth as untreated, 0 = no growth, -100 = all killed)
Settings in all cases: 10 µM unless noted
NCI-H23 lung = tested on: NCI-H23 lung
NCI-H226 lung = tested on: NCI-H226 lung
NCI-H322M lung = tested on: NCI-H322M lung
HOP-62 NSCLC = tested on: HOP-62 NSCLC
NCI-H460 lung = tested on: NCI-H460 lung
HOP-92 NSCLC = tested on: HOP-92 NSCLC
NCI-H522 lung = tested on: NCI-H522 lung
A549/ATCC NSCLC = tested on: A549/ATCC NSCLC
786-0 renal = tested on: 786-0 renal
COLO 205 colon = tested on: COLO 205 colon

| SMILES | growth (NCI-H23 lung) | growth (NCI-H226 lung) | growth (NCI-H322M lung) | growth (HOP-62 NSCLC) | growth (NCI-H460 lung) | growth (HOP-92 NSCLC) | growth (NCI-H522 lung) | growth (A549/ATCC NSCLC) | growth (786-0 renal) | growth (COLO 205 colon) |
| --- | --- | --- | --- | --- | --- | --- | --- | --- | --- | --- |
| COc1ccc2cc([C@H](C)C(=O)N/N=C/c3ccc(Br)cc3)ccc2c1 | 101% | 103% | 98.2% | 90.1% | 100% | 103% | 92% | 100% | 95.4% | 108% |
| CCCSc1nc(NCCc2c[nH]c3ccccc23)c(C#N)c(-c2ccccc2)n1 | 89.4% | 65.4% | 93.5% | 65.4% | 25% | 78.9% | 57.9% | 73.5% | 74.7% | 62.8% |
| COc1cc(/C=C/C(=O)c2nnn(-c3ccc(Cl)cc3)c2C)cc(OC)c1OC | 26.9% | 40% | 63.1% | 37.2% | 14.2% | 38.7% | 28% | 34.9% | 65.8% | 41.5% |
| COc1cccc(/C=C/C(=O)c2ccc(OC)c(S(N)(=O)=O)c2)c1 | 15.1% | 53.9% | 22.2% | 21.4% | 16.2% | 55.9% | -65.1% (active) | 10.3% | 14.6% | -18.4% (active) |
| CCC(C)(C)c1ccc(OCCCCCCN2CCN(c3ccncc3)CC2)cc1 | 1.24% (active) | 35.6% | 47.6% | 35.1% | -29.7% (active) | -27.8% (active) | 8.93% (active) | 32.8% | -79% (active) | -84.4% (active) |
| CC(=O)Nc1cccc(-c2nc3cc(-c4ccc(O)cc4)ccc3n2C)c1 | 48.8% | 49.8% | 67.1% | 54.3% | 55.4% | 93.7% | 26.7% | 35.2% | 63.2% | 56.5% |
| COc1ccc(C(SCCNCc2cc(N(C)C)ccn2)(c2ccccc2)c2ccccc2)cc1 | -10.7% (active) | 15.1% | 27.5% | 10.9% | -58.6% (active) | -16.5% (active) | -20.6% (active) | 10.1% | -23.1% (active) | -78% (active) |
| CSc1ccc(C(=O)Nc2ccc3nn(/C(C#N)=C/c4ccccn4)nc3c2)cc1 | -84% (active) | -59.2% (active) | 15.4% | -46.2% (active) | -54.9% (active) | -48.5% (active) | -87.9% (active) | 10.6% | -95.5% (active) | -86.1% (active) |
| NS(=O)(=O)c1ccc(NNC(=O)CCC(=O)c2ccccc2)cc1 | 105% | 100% | 109% | 100% | 107% | 93.3% | 89.1% | 103% | 98.4% | 118% |
| CC(=O)NNc1ccc2nnc(-c3ccccc3)n2n1 | 96.6% | 105% | 102% | 116% | 106% | 109% | 109% | 102% | 104% | 104% |
| CCCCOc1ccc(NC(=O)c2sc3nc(C)ccc3c2N)cc1 | -69.5% (active) | 10.2% | 40.3% | 21.9% | 7.45% (active) | -37.2% (active) | 17.3% | 0.0895% (active) | -78.5% (active) | 80.4% |
| O=c1onc(-c2cc3ccccc3nc2Cl)n1-c1cccc2ccccc12 | 56.5% | 40.8% | 76.4% | 55.6% | 51.7% | 38.7% | 27.8% | 55.5% | 73.3% | 56.4% |
| COc1ccc(NC(=O)Cn2c(O)c(N=Nc3ccc(S(N)(=O)=O)cc3)c3ccccc32)cc1 | 10.5% | 39.8% | 34.4% | 8.57% (active) | 21.3% | 79.6% | 66.6% | 24.6% | -25.3% (active) | 58.5% |
| N#Cc1ccc(C(=O)Nn2c(N)cc3ccccc3c2=O)cc1 | 93.8% | 84.4% | 94.7% | 99.3% | 80.3% | 88.2% | 95% | 94.4% | 98.3% | 112% |
| CC(/C=C1\SC(=S)N(CCCC(=O)NC(CC(C)C)C(=O)O)C1=O)=C\c1ccccc1 (stereo not given) | 96.5% | 91.1% | 92.8% | 110% | 99.8% | 7.81% (active) | 84.2% | 89.8% | 93.4% | 124% |
| COc1cc(C2CC(c3cc(OC)c(OC)c(OC)c3)=NN2c2ccccc2)ccc1OCc1ccc(C)cc1 (stereo not given) | 101% | 80.2% | 102% | 99.6% | 99.3% | 111% | 82.3% | 102% | 102% | 119% |
| Cc1cc(C)n(-c2ccc3nnc(-c4ccccc4)n3n2)n1 | 94.1% | 105% | 110% | 122% | 104% | 85.2% | 74.7% | 99.6% | 93.9% | 115% |
| CC(C)Sc1nc(NCCc2c[nH]c3ccccc23)c(C#N)c(-c2ccccc2)n1 | 17.9% | 33.8% | 85.4% | 31.9% | 6.33% (active) | 4.4% (active) | 25.4% | 39.6% | 1.53% (active) | 11.9% |
| Cc1ccc([C@H]2C(C(=O)c3ccc(Cl)cc3)C3(N[C@@H]2c2ccccc2)C(=O)Nc2ccc(Br)cc23)cc1 (stereo not given in full) | 61.4% | 66.7% | 69.1% | 69.9% | 55.6% | 21.9% | 46.5% | 38.4% | 45.8% | 49.3% |
| COc1ccc(-c2nc3ccc(C(=O)NN4C(=O)c5ccc([N+](=O)[O-])cc5C4=O)cc3[nH]2)cc1 | 98% | 79.9% | 96.1% | 91.8% | 100% | 81% | 88.6% | 93% | 87.7% | 105% |
| COc1ccc(C(=O)/C=C/c2ccc(OCc3ccc(F)cc3)c(OC)c2)cc1OC | 26.5% | 46.3% | 7.43% (active) | 26.6% | 14.8% | -14.8% (active) | 2.98% (active) | 11.9% | 37.4% | 29.9% |
| CCOC(=O)C1=C(N)N(c2ccccc2)C2=C(C(=O)CC(C)(C)C2)C1c1ccc(Cl)cc1Cl (stereo not given) | 34.5% | 24.4% | 56.8% | 50.5% | 18.3% | -0.322% (active) | 35.3% | 26.9% | 34.3% | 9.03% (active) |
| C=C1CCC2C3(C)COC(c4cccc(F)c4)OC3CCC2(C)C1C/C=C1/C(=O)OCC1O (stereo not given) | -37.6% (active) | 30.7% | 53.3% | 22.6% | 8.73% (active) | -6.12% (active) | -76.1% (active) | 23.3% | -84.8% (active) | -51.5% (active) |
| C=C1CC[C@@H]2[C@]3(C)COC(c4cn[nH]c4-c4ccc(OC)cc4)O[C@@H]3CC[C@@]2(C)[C@@H]1C/C=C1/C(=O)OCC1O (stereo not given in full) | -12.6% (active) | -45% (active) | 32.6% | -56.9% (active) | -49.6% (active) | -34.5% (active) | -18.4% (active) | 7.46% (active) | -89.7% (active) | -83.1% (active) |
| COc1ccc(NC(=O)[C@H](CO)NC(=O)OC(C)(C)C)cc1C(=O)Nc1cccc(C2CC(=O)c3c(cc(OC)c(OC)c3OC)O2)c1 (stereo not given in full) | 50.7% | 48.1% | 81.1% | 83% | 55.3% | 81.9% | 31.4% | 68.8% | 68.3% | 77.2% |
| COc1ccc(C(=O)/C=C/c2ccc3ccccc3c2)cc1S(N)(=O)=O | -23.7% (active) | 20.1% | 11.3% | -30.1% (active) | 2.36% (active) | 24.9% | -62.9% (active) | -78.4% (active) | -89.2% (active) | -76.3% (active) |
